Measurements: PubChem BioAssay
Activity calls are given as the source filed them. Unless noted, the rule behind the calls is not given here.

How the values were obtained:
[1] = HepG2 liver cancer cell viability effects, profiling panel, resazurin fluorescence, 24 h, PK04 Diversity Set (AID 1172); settings: higher = more signal; note: test concentration not given here
[2] = basal S. cerevisiae growth modulation, no modifier, primary screen, OD600, strain BY4716, 24 h, basal condition (AID 1173); settings: OD600, 24 h, higher = more signal, called active from +8 up or from −8 down
[3] = MM1S myeloma cell viability, profiling panel, resazurin fluorescence, basal, 24 h, PK04 Diversity Set (AID 1174); settings: higher = more signal, called active from +8 up or from −8 down;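 note: MM1S multiple myeloma cell line; test concentration not given here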
[4] = target: Dihydroorotate dehydrogenase (quinone), mitochondrial (Plasmodium falciparum (isolate 3D7)) (UniProt Q08210); experiment: PfDHODH enzyme inhibitors, primary screen, biochemical, C-terminal His tag, absorbance 600 nm (AID 1175); settings: DCIP absorbance 600 nm, higher = more signal, called active from +8 up or from −8 down;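 note: recombinant parasite enzyme with a five histidine tag at its C terminus; test concentration not given here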
Chain of Dihydroorotate dehydrogenase (quinone), mitochondrial (Plasmodium falciparum (isolate 3D7)) (Q08210 whole entry, looked up): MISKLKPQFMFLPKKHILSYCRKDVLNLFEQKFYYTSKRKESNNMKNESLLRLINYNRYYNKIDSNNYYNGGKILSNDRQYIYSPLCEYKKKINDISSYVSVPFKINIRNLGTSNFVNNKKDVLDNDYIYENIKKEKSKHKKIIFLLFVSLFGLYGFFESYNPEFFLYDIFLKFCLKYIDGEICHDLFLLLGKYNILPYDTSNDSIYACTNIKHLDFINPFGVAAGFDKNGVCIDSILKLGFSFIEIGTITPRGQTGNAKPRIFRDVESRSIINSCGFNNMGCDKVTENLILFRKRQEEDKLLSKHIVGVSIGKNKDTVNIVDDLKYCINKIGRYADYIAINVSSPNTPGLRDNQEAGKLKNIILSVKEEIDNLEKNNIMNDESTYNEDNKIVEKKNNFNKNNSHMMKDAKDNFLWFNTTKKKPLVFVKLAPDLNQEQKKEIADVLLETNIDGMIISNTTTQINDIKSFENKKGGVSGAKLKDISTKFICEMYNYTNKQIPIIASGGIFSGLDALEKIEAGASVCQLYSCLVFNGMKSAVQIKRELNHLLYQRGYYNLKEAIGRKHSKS

[5] = P. aeruginosa biofilm formation inhibitors, primary screen, strain PAO1, LB-PBS medium, absorbance 600 nm (AID 1176); note: test concentration not given here; settings: P. aeruginosa PAO1 growth/biofilm, A600, 12 h; higher = more signal
[6] = S. cerevisiae RM11-1a growth modifiers, primary screen, strain RM11-1a, OD600, basal, 24 h (AID 1177); settings: OD600, 24 h, higher = more signal, called active from +8 up or from −8 down;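 note: cultures grown under basal conditions with no added stressor; test concentration not given here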
[7] = E. coli acrAB mutant growth effects, primary screen, E. coli filamentation inducers, strain DRC39, OD650, 24 h (AID 1178); settings: higher = more signal, called active from +8 up or from −8 down;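 note: growth measured as culture turbidity by optical density at 650 nm; test concentration not given here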
[8] = E. coli acrAB mutant growth effects, primary screen, E. coli filamentation inducers, strain DRC39, OD650, 48 h (AID 1179);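 note: screen aims at cell division blockers that make cells filament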; settings: E. coli DRC39 delta-acrAB growth, higher = more signal, called active from +8 up or from −8 down
[9] = RPMI8226 myeloma cell viability, profiling panel, resazurin fluorescence, basal, 24 h, PK04 Diversity Set (AID 1180); settings: higher = more signal;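 note: RPMI8826 multiple myeloma cell line at 5000 cells per well; test concentration not given here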
[10] = target: E3 ubiquitin-protein ligase XIAP (Homo sapiens) (UniProt P98170); experiment: XIAP binders, primary screen, biophysical, small-molecule microarray, fluorescence 635 nm (AID 1181); settings: small-molecule microarray binding, higher = more signal;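 note: score merges 667 nm emission and signal to noise over triplicate slides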
Chain of E3 ubiquitin-protein ligase XIAP (Homo sapiens) (P98170 whole entry, looked up): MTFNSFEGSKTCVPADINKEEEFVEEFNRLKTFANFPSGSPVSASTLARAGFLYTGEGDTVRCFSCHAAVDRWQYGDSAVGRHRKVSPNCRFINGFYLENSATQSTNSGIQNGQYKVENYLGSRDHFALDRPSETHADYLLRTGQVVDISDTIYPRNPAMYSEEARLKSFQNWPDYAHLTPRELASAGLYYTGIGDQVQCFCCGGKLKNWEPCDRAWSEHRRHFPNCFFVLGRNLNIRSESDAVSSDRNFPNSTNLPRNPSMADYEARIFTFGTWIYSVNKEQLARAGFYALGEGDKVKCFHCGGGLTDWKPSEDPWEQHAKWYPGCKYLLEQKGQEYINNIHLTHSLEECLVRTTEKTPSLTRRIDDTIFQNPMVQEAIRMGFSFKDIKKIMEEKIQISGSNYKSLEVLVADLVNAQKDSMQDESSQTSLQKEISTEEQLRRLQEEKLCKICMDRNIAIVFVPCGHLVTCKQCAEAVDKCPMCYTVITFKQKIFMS

Compound	z-score [1]	z-score [2]	z-score [3]	composite z-score [4]	z-score [5]	z-score [6]	z-score [7]	z-score [8]	z-score [9]	composite z-score [10]
COC(=O)[C@H]1N=C(c2ccc(OCCCO)cc2)O[C@H]1c1ccccc1CN=[N+]=[N-]	1.55	-0.785 (inactive)	0.236 (inactive)	0.982 (inactive)	-0.043 (inactive)	1.29 (inactive)	0.535 (inactive)	-0.0456 (inactive)	1.32	0.331
NC(=O)NCC#Cc1ccc2c(c1)[C@]1(C(=O)N2)[C@H](c2ccc(O)cc2)N2[C@H](c3ccccc3)[C@H](c3ccccc3)OC(=O)[C@H]2[C@@H]1C(N)=O	-0.49	-0.297 (inactive)	-0.226 (inactive)	-0.552 (inactive)	0.185 (inactive)	0.603 (inactive)	0.968 (inactive)	0.936 (inactive)	-0.11	0.074
[N-]=[N+]=NCc1ccccc1[C@H]1OC(c2ccc(OCCCO)cc2)=N[C@@]1(Cc1ccccc1N=[N+]=[N-])C(=O)N1CCCCC1	-0.585	-0.707 (inactive)	-2.42 (inactive)	-0.062 (inactive)	0.879 (inactive)	1.66 (inactive)	-0.457 (inactive)	0.495 (inactive)	-2.94	-0.0062
COc1cc2c(cc1OC)CN(C(=O)[C@@H]1[C@H]3C(=O)O[C@H](c4ccccc4)[C@H](c4ccccc4)N3[C@H](c3ccc(O)cc3)[C@@]13C(=O)Nc1ccc(C#CCNC(N)=O)cc13)CC2	1.1	0.526 (inactive)	0.602 (inactive)	-0.0904 (inactive)	0.723 (inactive)	2.03 (inactive)	0.595 (inactive)	0.322 (inactive)	0.431	-0.0663
CN1C(=O)C2C=CC(C(O)C3CCCCC3)N(N(c3ccccc3)c3ccccc3)C2C1=O (stereo not given)	-0.11	0.495 (inactive)	-1.54 (inactive)	-0.15 (inactive)	0.571 (inactive)	0.0139 (inactive)	-0.881 (inactive)	-0.121 (inactive)	-1.54	0.264
COCCCNC(=O)[C@@]1(Cc2ccccc2I)c2ccccc2C(=O)N(Cc2ccccc2Cl)[C@H]1c1ccc(CO)cc1	1.01	-1 (inactive)	1.59 (inactive)	-0.278 (inactive)	0.112 (inactive)	-0.0403 (inactive)	0.0867 (inactive)	0.607 (inactive)	1.82	0.186
COc1ccc([Si](C)(C)[C@H]2[C@H](CCO)O[C@@]3(C(=O)N(Cc4cccc(N5CCOC5=O)c4)c4ccccc43)[C@@H]2C)cc1	-1.55	1.34 (inactive)	-4.67 (inactive)	-0.287 (inactive)	2 (inactive)	4.7 (inactive)	0.803 (inactive)	0.113 (inactive)	-3.21	-0.0755
COCCOC(=O)N1C(=O)[C@@]2(c3cc(C#Cc4ccc(OC)cc4)ccc31)[C@H](C(N)=O)[C@H]1C(=O)O[C@H](c3ccccc3)[C@H](c3ccccc3)N1[C@@H]2c1ccc(OCCO)cc1	0.0456	1.61 (inactive)	-1.41 (inactive)	-0.0352 (inactive)	1.71 (inactive)	2.42 (inactive)	-0.315 (inactive)	-0.697 (inactive)	-1.82	-0.157
COCCCNC(=O)[C@@H]1c2ccccc2C(=O)N(c2ccc(C)cn2)[C@H]1c1ccc(CO)cc1	-1.23	0.357 (inactive)	0.507 (inactive)	0.293 (inactive)	0.242 (inactive)	0.169 (inactive)	-0.541 (inactive)	-0.856 (inactive)	0.162	-0.195
COC(=O)[C@@]1(Cc2ccc(OC)cc2)[C@H]2c3cc(C(=O)N(C)C)n(Cc4cc(F)c(F)c(F)c4)c3C[C@H]2CN1C(=O)c1ccccc1	-1.07	1.83 (inactive)	-2.61 (inactive)	-2.65 (inactive)	4.06 (inactive)	0.726 (inactive)	-0.337 (inactive)	-0.622 (inactive)	-2.32	0.0957
COc1ccc([Si](C)(C)[C@@H]2[C@@H](CC(=O)N3Cc4ccccc4C[C@H]3CO)O[C@]3(C(=O)N(Cc4cccc(N5CCCCC5=O)c4)c4ccccc43)[C@H]2C)cc1	-1.16	0.0062 (inactive)	-3.09 (inactive)	-1.02 (inactive)	0.331 (inactive)	1.98 (inactive)	-0.453 (inactive)	-0.878 (inactive)	-2.15	-0.148
O=C1O[C@@H](c2ccccc2)[C@@H](c2ccccc2)N2[C@@H](c3ccc(O)cc3)[C@]3(C(=O)Nc4ccc(C#CC5=CCCCC5)cc43)[C@@H](C(=O)Nc3nc4ccccc4s3)[C@H]12	0.235	-0.826 (inactive)	-0.139 (inactive)	-0.504 (inactive)	2.14 (inactive)	0.137 (inactive)	0.591 (inactive)	0.986 (inactive)	-0.595	-0.0925
O=C(CS)NCCCCCNC(=O)[C@@H]1C[C@@H]2C(=O)N3CCC[C@H]3C(=O)N2[C@@H]1c1ccc(O)cc1	-0.196	-0.419 (inactive)	-0.0752 (inactive)	0.252 (inactive)	-0.102 (inactive)	0.132 (inactive)	-0.651 (inactive)	-0.265 (inactive)	-0.0255	-0.127
COC(=O)C(CC#Cc1ccc2c(c1)[C@]1(C(=O)N2)[C@H](C(=O)N2CCc3cc(OC)c(OC)cc3C2)[C@H]2C(=O)O[C@H](c3ccccc3)[C@H](c3ccccc3)N2[C@@H]1c1ccc(OCCO)cc1)C(=O)OC	-0.0956	2.36 (inactive)	-0.229 (inactive)	-6.24 (inactive)	3.55 (inactive)	4.29 (inactive)	-0.538 (inactive)	0.704 (inactive)	-0.0688	0.23
Cc1ccc(C(C)CC(O)C2C=CC3C(=O)N(Cc4ccccc4)C(=O)C3N2n2cnnc2)o1 (stereo not given)	-1.13	-9.36 (active)	-0.817 (inactive)	-0.101 (inactive)	0.368 (inactive)	-1.4 (inactive)	-1.46 (inactive)	-1.22 (inactive)	-0.841	0.263
COc1cc2c(cc1OC)CN(C(=O)[C@@H]1[C@H]3C(=O)O[C@H](c4ccccc4)[C@H](c4ccccc4)N3[C@H](c3ccc(OCCO)cc3)[C@@]13C(=O)Nc1ccc(C#CCCO)cc13)CC2	-0.0794	0.66 (inactive)	0.113 (inactive)	1.66 (inactive)	2.75 (inactive)	1.45 (inactive)	0.592 (inactive)	-0.13 (inactive)	0.768	-0.113
COc1ccc([Si](C)(C)[C@@H]2[C@@H](CC(=O)N(CCO)Cc3ccccc3)O[C@]3(C(=O)N(Cc4ccc(N5CCOC5=O)cc4)c4ccccc43)[C@H]2C)cc1	-1.12	0.613 (inactive)	-1.85 (inactive)	-0.0014 (inactive)	1.77 (inactive)	0.953 (inactive)	1.16 (inactive)	0.307 (inactive)	-2.31	-0.0333
CCCCCCCCCCC(O)C1C=CC2C(=O)NC(=O)C2N1Nc1ccccn1 (stereo not given)	-2.19	-10.4 (active)	-2.8 (inactive)	0.364 (inactive)	2.43 (inactive)	-5.05 (inactive)	-2.29 (inactive)	-3.65 (inactive)	-1.64	0.0153
CCCC=C(CCC)[C@@H](NS(=O)(=O)c1cccc2cccnc12)c1ccc(C(=O)OC)cc1	0.582	1.35 (inactive)	0.058 (inactive)	-0.0345 (inactive)	0.371 (inactive)	1.04 (inactive)	0.134 (inactive)	-0.754 (inactive)	0.0013	0.67
C=C(COC)/C(=C/C[C@@H](OC(=O)c1ccncc1)c1cccc(OCCO)c1)c1cc(C(=O)OC)ccc1OC	-0.114	-18.2 (active)	-0.477 (inactive)	-7.37 (inactive)	0.236 (inactive)	-22.1 (active)	0.802 (inactive)	0.488 (inactive)	0.0987	0.201
COc1ccccc1CN1C(=O)c2ccccc2[C@@H](C(=O)NCC(C)C)[C@@H]1c1ccc(CO)cc1	-1.4	0.352 (inactive)	0.897 (inactive)	0.769 (inactive)	0.31 (inactive)	0.777 (inactive)	0.547 (inactive)	0.347 (inactive)	1.02	-0.104
COc1ccc(CCNC(=O)[C@@H]2c3ccccc3C(=O)N(Cc3ccccc3)[C@H]2c2ccc(CO)cc2)cc1	0.713	-0.996 (inactive)	-2.71 (inactive)	-0.489 (inactive)	0.801 (inactive)	-0.539 (inactive)	1.62 (inactive)	1.78 (inactive)	-0.648	-0.0272
[N-]=[N+]=Nc1ccccc1C[C@]1(C(=O)NCCN2CCOCC2)N=C(c2ccc(OCCCO)cc2)O[C@H]1c1ccccc1N=[N+]=[N-]	-1.31	-4.84 (inactive)	-1.83 (inactive)	-0.695 (inactive)	-0.596 (inactive)	-0.505 (inactive)	-0.0345 (inactive)	1.31 (inactive)	-2.13	0.0402
